According to PubChem BioAssay AID504797 (The Scripps Research Institute Molecular Screening Center, 2011):
The other results are listed elsewhere or left out. Unmarked numbers belong to inactive results. Active and inactive are the calls of the source. Rule as the data show it: active = activation above about 19%; inactive = the rest. Residues, ends and D or L forms follow the SMILES beside them.

Target: cAMP-dependent protein kinase type II-beta regulatory subunit (Homo sapiens) (UniProt P31323)
Sequence (P31323 whole entry, looked up): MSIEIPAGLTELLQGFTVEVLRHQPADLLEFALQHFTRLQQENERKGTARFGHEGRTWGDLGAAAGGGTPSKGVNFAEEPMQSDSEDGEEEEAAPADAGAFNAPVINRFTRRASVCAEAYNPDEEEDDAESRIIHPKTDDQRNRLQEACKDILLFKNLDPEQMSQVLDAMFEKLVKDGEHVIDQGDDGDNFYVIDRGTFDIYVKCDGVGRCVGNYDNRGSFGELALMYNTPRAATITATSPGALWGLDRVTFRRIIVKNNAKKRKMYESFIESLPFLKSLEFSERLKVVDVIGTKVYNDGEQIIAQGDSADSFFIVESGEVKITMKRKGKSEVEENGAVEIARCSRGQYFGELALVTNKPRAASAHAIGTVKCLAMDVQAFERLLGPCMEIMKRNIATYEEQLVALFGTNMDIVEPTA
Experiment: activators of PKA-R2B holoenzyme, confirmation, biochemical, fluorescence polarization, human (AID 504797)
Details: PKA-R2B complex, at 11.4 µM, hits give high values

Row | Structure (SMILES) | activation
1 | CC(C)(C)c1ccc(C(=O)N2CCC(C(=O)N3CCCCC3)CC2)cc1 | -0.14%
2 | O=C(CN(C(=O)CCC(=O)Nc1nccs1)c1ccc(F)cc1)NCc1ccc2c(c1)OCO2 | 3.19%
3 | CCCC(=O)Nc1ncnc2c1ncn2[C@@H]1O[C@@H]2OP(=O)(O)OC[C@H]2[C@H]1OC(=O)CCC | 36.6% (active)
4 | CC(C)(C)c1nnc(N/N=C/c2ccc(O)cc2)n(N)c1=O | 3.54%
5 | N#Cc1ccccc1CN1C(=O)S/C(=C/c2cccn2-c2cccc(C(=O)O)c2)C1=O | 19.4% (active)
6 | COc1ccc(C/C(C)=N/NC(=O)c2ccncc2)cc1 | 0.21%
7 | COc1ccc([N+](=O)[O-])cc1C1NN=C(c2cccc3ccccc23)S1 (stereo not drawn) | 1.59%
8 | COc1cccc(Nc2nnc(SCC(=O)N3CC(C)OC(C)C3)s2)c1 (stereo not drawn) | 1.96%
9 | O=C(O)C1=C(C(=O)O)C2CCC1C2 | -0.5%
10 | COc1ccc(CC(NC(C)=O)C(=O)NC2CCN(C(=O)c3ccc(Cl)cc3)CC2)cc1 (stereo not drawn) | 2.1%
11 | O=C(CNC(=O)c1ccccc1)NCC(=O)OCC(=O)c1ccccc1 (HELM PEPTIDE1{[O=C(c1ccccc1)[*:2]].G.G.[O=C(CO[*:1])c1ccccc1]}$$$$V2.0) | 3.61%
12 | O=C(CCCN1C(=O)c2cccc3cccc(c23)C1=O)N1CCN(Cc2ccc3c(c2)OCO3)CC1 | -2.59%
13 | O=S(=O)(NCCNS(=O)(=O)c1ccccc1)c1ccccc1 | 4.44%
